Bioassay records as filed in PubChem.
A selection: hits, their analogues and other compounds. The true share with any hit is near 10%.
p97 inhibitor = blocks human p97 ATPase activity | P55072 | recombinant p97 ATPase, Kinase-Glo ATP luminescence, 3 h | inhibition, % at 8 µM | 220,000 compounds, 0.42% hits; in the data active = inhibition above about 15%
INS promoter inh = TRM-6 insulin promoter activity inhibition | AID 1273 | inhibition, % at 2 µM | TRM-6 cells (human fetal islet line), insulin promoter-eGFP reporter, imaging; reporter expression induced with tamoxifen | 130,000 compounds, 0.9% hits;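 active = inhibition above the mean plus 3 SD, with well images judged a real hit on visual review, cut at about 60% in these data, passing the limit was not always enough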
PTEN del growth = PTEN-deleted cell growth suppression; HCT116 PTEN-null viability, CellTiter-Glo, 60 h; active compounds read low; viability, % at 10 µM; 140,000 compounds, 1.2% hits;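 active = viability at or below a set limit, 4 SD under the median of all tested compounds, cut at about 3.7% in these data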;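 also: PTEN knockout HCT116 line with beta catenin targeted HCT116 as companion control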
ROMK primary = modulates human ROMK potassium channel activity; Tet-inducible ROMK, thallium flux fluorescence; actives lie on both sides; AID 1918; P48048; B-score at 10 µM; 130,000 compounds, 2% hits;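 active = signal ratio slope over the read window, or its plate-corrected B-score, at least 3 SD from the plate mean, either direction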;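 also: B-score of the F/F0 ratio slope over 7 to 12 s after thallium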
Target sequence (P48048 whole entry, looked up): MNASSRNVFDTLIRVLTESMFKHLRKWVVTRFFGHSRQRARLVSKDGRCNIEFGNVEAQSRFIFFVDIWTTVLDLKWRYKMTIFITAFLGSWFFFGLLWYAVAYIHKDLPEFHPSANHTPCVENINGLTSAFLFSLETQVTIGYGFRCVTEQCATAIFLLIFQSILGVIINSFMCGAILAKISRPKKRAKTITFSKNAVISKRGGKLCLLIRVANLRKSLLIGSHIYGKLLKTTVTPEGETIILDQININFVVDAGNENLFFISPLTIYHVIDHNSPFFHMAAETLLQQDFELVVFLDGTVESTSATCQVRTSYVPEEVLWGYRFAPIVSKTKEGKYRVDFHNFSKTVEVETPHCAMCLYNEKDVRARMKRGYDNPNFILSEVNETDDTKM
Lmaj promast = reduces viability of Leishmania major promastigotes; resazurin fluorescence viability; inhibition, % at 10 µM; 200,000 compounds, 9% hits; AID 1063; in the data active = inhibition above about 50%;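 also: promastigotes grown with compound for 44 hours at 28 °C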
bCat KO growth = beta-catenin-lacking colon tumor cell growth suppression; viability, % at 10 µM; HCT116 beta-catenin knockout viability, CellTiter-Glo, 60 h; active compounds read low; 140,000 compounds, 1.5% hits;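 active = viability at or under a set limit, the compound median less 4 SD, cut at about 6% in these data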
ROMK retest = human ROMK channel modulation, retest confirmation | shares compounds with ROMK primary | ROMK thallium flux, fluorescence ratio; active compounds read low | normalized thallium flux (F/F0 slope) at 10 µM | 3,000 compounds, 54% hits | AID 1917;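 active = Flux at 10 µM at least 3 SD below or above vehicle control mean in one or both replicates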
Numbers stand for hits; - = inactive; ? = inconclusive; . = no result shown.

SMILES	p97 inhibitor	INS promoter inh	PTEN del growth	ROMK primary	Lmaj promast	bCat KO growth	ROMK retest
CN(NC(=O)NN)c1ncc(C(F)(F)F)cc1Cl	-	-	-	.	-	-	.
CCc1nc(N2CCCC2C(=O)O)c2oc3ccccc3c2n1 (centres undefined)	-	-	-	-	-	-	.
COc1ccc2c(c1)cc(C(=O)O)n2C	-	-	-	.	-	-	.
Cc1cccc(NC(=S)N/N=C/C(C)c2ccccc2)c1C (centres undefined)	-	-	.	.	-	.	.
Cn1c(=Nc2ccccc2)sc2ccccc21	-	-	-	-	-	-	.
CC(C(=O)NC1CCCc2ccccc21)N1CCN(Cc2ccc3c(c2)OCO3)CC1 (centres undefined)	-	-	-	-2.95	86.2	-	0.0584
COc1ccc(CCN2CC(O)=C(c3nc(C)cs3)C2=N)cc1OC	-	-	-	.	-	-	.
Cc1ncccc1C(=O)N1CCCC(CNC(=O)C2(c3ccc(Cl)cc3)CC2)C1 (centres undefined)	-	.	.	-	-	.	.
CC(C)(C)OC(=O)N1CCC[C@H]1C(=O)NCc1ccc(Cl)cc1Cl	-	.	.	-	-	.	.
CC1(C)Cc2nc(NC3CCCCC3)c(C#N)cc2CO1	-	.	.	-2.52	-	.	-
Cc1cc(C)cc(CSCC(=O)NN=C2CCCCCC2)c1	-	-	-	-	-	-	.
COc1ccc(-c2cc(C(=O)Nc3cc(C)nn3-c3ccccc3)no2)cc1OC	-	.	.	3.69	-	.	-
O=c1c2cc(N3CCOCC3)ccc2[nH]c(=S)n1Cc1cccc(Cl)c1	-	-	-	.	-	-	-
Cc1cc2c(cc1S(=O)(=O)N(C)c1ccccc1)NC(=O)CO2	-	.	.	-4.99	-	.	0.0532
O=C(CN1CCN(S(=O)(=O)c2ccccc2)CC1)Nc1ccc([N+](=O)[O-])cc1	-	-	-	-	-	-	.
O=S(=O)(Nc1cc(Sc2ncn[nH]2)c(O)c2ccccc12)c1ccccc1	29.2	-	.	-4.34	99.1	.	0.0464
O=C(N1CCOCC1)N1CCN(CC(O)COc2ccc3ccccc3c2)CC1 (centres undefined)	-	-	-	.	-	-	.
O=C(NCCc1c[nH]c2ccccc12)C(=O)NCC1OCCCN1S(=O)(=O)c1cc(F)ccc1F (centres undefined)	-	-	.	-	-	.	.
CC1CCN(CCCNC(=O)c2ccc3c(Cl)c4c(nc3c2)CCCC4)CC1	-	.	.	.	.	.	.
COc1ccccc1CN(Cc1nc2ccccc2c(=O)[nH]1)S(=O)(=O)c1ccc(C)cc1	-	-	-	-	-	-	.
Cc1noc(C)c1COc1ccc(C(=O)OCC(=O)Nc2ccc3ccccc3c2)cc1	-	-	-	.	-	-	.
CCCCC1CCC(c2nc(-c3cccnc3)no2)CC1 (centres undefined)	-	-	-	.	-	-	-
O=C(CSCc1ccc(Cl)cc1)Nc1ccccc1O	-	.	.	2.3	-	.	-
O=C(CN1C(=O)c2cccc3cccc1c23)Nc1cccnc1	-	-	-	.	-	-	.
O=C(CC1(O)C(=O)N(Cc2ccccc2)c2ccccc21)c1ccncc1 (centres undefined)	-	-	-	.	-	-	.
SMILES	p97 inhibitor	INS promoter inh	PTEN del growth	ROMK primary	Lmaj promast	bCat KO growth	ROMK retest
NC(=O)C1CCN(c2ncnc3c2c(-c2ccccc2)cn3-c2ccccc2)CC1	-	.	-	.	-	-	0.0635
Cc1ccc(OCCCCNC2CCCC(C)C2C)c(C)c1 (centres undefined)	-	.	.	.	89.7	.	0.0532
O=Nc1c(O)[nH]c2ccc(F)cc12	-	.	.	-	-	.	.
OC(COc1ccccc1)CN1CCOCC1 (centres undefined)	-	-	-	-	-	-	.
O=C(O)c1cc(N2C(=O)C3C4C=CC(C4)C3C2=O)ccc1N1CCOCC1 (centres undefined)	-	.	.	-	-	.	.
Clc1ccc(CSc2nnc(-c3cccnc3)n2Cc2ccco2)c(Cl)c1	-	-	-	-2.4	-	-	?
CCSc1nnc(NC(=O)NCC(F)(F)F)s1	-	.	-	2.6	-	-	-
CCNC(=O)c1sc(-c2ccccc2)nc1C	-	-	-	.	-	-	.
COc1ccc(C2=NOC(C(=O)NCc3cccs3)C2)cc1 (centres undefined)	-	-	-	3.82	-	-	-
CCOc1ccc(C2C(C(=O)c3ccc(C)o3)=C(O)C(=O)N2CCN2CCOCC2)cc1OC (centres undefined)	-	.	-	1.8	-	-	-
COc1ccc(Cn2nnnc2C(c2cccs2)N2CCN(c3ccccc3)CC2)cc1 (centres undefined)	-	-	-	.	-	-	.
CSc1cccc(NC(=O)C2CCCN2S(=O)(=O)c2ccc(Br)s2)c1 (centres undefined)	-	-	-	-3.07	-	-	0.0613
CCOC(=O)CN1C(=O)S/C(=C/C=C/c2ccc(N(C)C)cc2)C1=O	-	-	-	-	-	-	.
Cc1csc(SCC(=O)Nc2ccccc2[N+](=O)[O-])n1	-	-	.	-18.7	-	.	?
O=C1CC(c2ccc(Cl)c(Cl)c2)CC(O)=C1C=NCCN1CCNCC1 (centres undefined)	-	.	-	.	-	-	0.0572
S=c1[nH]nc(CCCc2n[nH]c(=S)o2)o1	-	.	.	-	.	.	.
CSc1ccc(/C=C(\NC(=O)c2ccccc2)C(=O)NN)cc1	-	.	.	.	.	.	-
CCc1nnc(NC(=O)COc2ccc(N(C)S(=O)(=O)c3ccc(C)cc3)cc2)s1	-	.	.	-	-	.	.
CN(C)c1ccc(/C=C/C(=O)c2cccnc2)cc1	-	.	.	.	.	.	.
O=C1CSC(c2ccccc2Cl)N1 (centres undefined)	-	-	.	3.5	-	.	-
COc1ccc(N2CCc3c(C)nc4c(OC)cc(OC)cc4c32)c(OC)c1	-	-	-	.	100.7	-	0.061
CCOC(=O)C(C)Oc1cccc2c(=O)n(CC(=O)NCc3ccc(F)cc3)ccc12 (centres undefined)	-	.	.	3.63	.	.	-
CCOc1ccc(N2C(=O)C3C(c4ccccc4F)NN(C(=O)c4ccc(C)cc4)C3C2=O)cc1 (centres undefined)	-	-	-	-	-	-	.
COc1cccc(-c2nnc(SCC3CNC(=O)O3)n2-c2ccc(Cl)cc2)c1 (centres undefined)	-	.	-	.	-	-	.
CCOC(=O)N/N=C/c1c(F)c(F)c(F)c(F)c1F	-	-	-	1.5	65	-	-
CCOC(=O)c1[nH]c2ccc(OC)cc2c1NC(=O)OC	-	.	-	.	-	-	?
CCCCC(C(=O)OCC)C(N)Cc1ccc(F)cc1 (centres undefined)	-	-	.	-	-	.	.
Cc1cccc(NC(=O)C(CC(C)C)NC(=O)C2CCC(C)CC2)n1 (centres undefined)	-	.	.	-	-	.	.
CCN1CCN(Cc2c(O)ccc3c2O/C(=C\c2ccc(C)cc2)C3=O)CC1	-	-	.	-5.7	-	.	0.04
